For 13 molecules, binding signal results are on record in PMC8222333, “AsCas12a ultra nuclease facilitates the rapid generation of therapeutic cell medicines”.

First the molecules themselves.
B1: CTTA (dsDNA)
DNA 1: GCTATCTAGTGCTCAGTACGCACTGCTTAAGGAAACTTCTGGCAGGACCAGGTCATGAGATCGGAAGAGCACACGTCTGAACTCCAGTCA
DNA 2: TGACTGGAGTTCAGACGTGTGCTCTTCCGATCTCATGACCTGGTCCTGCCAGAAGTTTCCTTAAGCAGTGCGTACTGAGCACTAGATAGC
RNA: AAUUUCUACUCUUGUAGAUAGGAAACUUCUGGCAGGACC
B2: CTTC (dsDNA)
DNA 1: B1 DNA 1 with A29C
DNA 2: B1 DNA 2 with T62G
RNA: B1 RNA
B3: TATA (dsDNA)
DNA 1: B1 DNA 1 with C26T, T27A
DNA 2: B1 DNA 2 with A64T, G65A
RNA: B1 RNA
B4: TATC (dsDNA)
DNA 1: B1 DNA 1 with C26T, T27A, A29C
DNA 2: B1 DNA 2 with T62G, A64T, G65A
RNA: B1 RNA
B5: CTTG (dsDNA)
DNA 1: B1 DNA 1 with A29G
DNA 2: B1 DNA 2 with T62C
RNA: B1 RNA
B6: TATG (dsDNA)
DNA 1: B1 DNA 1 with C26T, T27A, A29G
DNA 2: B1 DNA 2 with T62C, A64T, G65A
RNA: B1 RNA
B7: TCCC (dsDNA)
DNA 1: B1 DNA 1 with C26T, T27C, T28C, A29C
DNA 2: B1 DNA 2 with T62G, A63G, A64G, G65A
RNA: B1 RNA
B8: GTTG (dsDNA)
DNA 1: B1 DNA 1 with C26G, A29G
DNA 2: B1 DNA 2 with T62C, G65C
RNA: B1 RNA
B9: GTTA (dsDNA)
DNA 1: B1 DNA 1 with C26G
DNA 2: B1 DNA 2 with G65C
RNA: B1 RNA
B10: CTTT (dsDNA)
DNA 1: B1 DNA 1 with A29T
DNA 2: B1 DNA 2 with T62A
RNA: B1 RNA
B11: GTTC (dsDNA)
DNA 1: B1 DNA 1 with C26G, A29C
DNA 2: B1 DNA 2 with T62G, G65C
RNA: B1 RNA
B12: TCTA (dsDNA)
DNA 1: B1 DNA 1 with C26T, T27C
DNA 2: B1 DNA 2 with A64G, G65A
RNA: B1 RNA
B13: GTTT (dsDNA)
DNA 1: B1 DNA 1 with C26G, A29T
DNA 2: B1 DNA 2 with T62A, G65C
RNA: B1 RNA

Numbering of substitutions follows the chain as printed.

The first assay concerns the target dAsCas12a WT (Acidaminococcus sp., UniProt U2UMQ6 1-1307, D908A;E993A;D1235A). Nature of the assay: Spec-seq (native PAGE EMSA with sequencing of bound and unbound); 25 mM Tris-HCl pH 7.4, 150 mM KCl, 5 mM MgCl2, 10% glycerol, 1 mM DTT, 40 ng/uL salmon sperm DNA; 400 nM Cas12a, 480 nM crRNA, 50 nM library, 37 C 1 h; native P; high values mean tight binding.
Conditions: not given
Molecule B1 came in with a binding signal of -6.66 lnKA.
The same measure, in the same setting: in the case of B2 it was -6.68 lnKA.
Same read-out and setting: in the case of B3 it was -8 lnKA; in that of B4, -8.56 lnKA.
Still for that read-out and setting: for B5 the value was -7.38 lnKA; for B6, -9 lnKA.
On to B7, for which the binding signal is -8.69 lnKA.
Same read-out and setting: in the case of B8 it was -7.73 lnKA; in that of B9, -6.86 lnKA.
Still for that read-out and setting: for B10 the value was -8.63 lnKA.
On the same count and under the same terms, in the case of B11 it was -7.08 lnKA; in that of B12, -6.18 lnKA.
For B13, the binding signal was -8.41 lnKA.

For the next assay, the target named is dAsCas12a Ultra (Acidaminococcus sp., UniProt U2UMQ6 1-1307, M537R;F870L;D908A;E993A;D1235A). Nature of the assay: Spec-seq (native PAGE EMSA with sequencing of bound and unbound); 25 mM Tris-HCl pH 7.4, 150 mM KCl, 5 mM MgCl2, 10% glycerol, 1 mM DTT, 40 ng/uL salmon sperm DNA; 400 nM Cas12a, 480 nM crRNA, 50 nM library, 37 C 1 h; native PAGE at room temperature; high values mean tight binding. The conditions noted are these: protein: recombinant.
With B1, the binding signal is -4.22 lnKA.
Turning to B2, the binding signal was -4.32 lnKA.
As to B3, the binding signal was -7.14 lnKA.
Still for that read-out and setting: in the case of B4 it was -7.72 lnKA; in that of B5, -5.08 lnKA.
Same read-out and setting: in the case of B6 it was -8.06 lnKA; in that of B7, -6.14 lnKA.
Still for that read-out and setting: for B8 the value was -5.6 lnKA.
Regarding B9, the binding signal is -4.67 lnKA.
Same read-out and setting: in the case of B10 it was -7.25 lnKA.
B11: the binding signal was -4.74 lnKA.
Still for that read-out and setting: for B12 the value was -3.71 lnKA; for B13, -7.18 lnKA.

The next assay addresses dAsCas12a E174R (Acidaminococcus sp., UniProt U2UMQ6 1-1307, E174R;D908A;E993A;D1235A). Described as above. The note with it: protein: recombinant.
For B1, the binding signal was -2.38 lnKA.
Still for that read-out and setting: in the case of B2 it was -3.79 lnKA; in that of B3, -4.71 lnKA; in that of B4, -6.33 lnKA.
B5: the binding signal is -4.65 lnKA.
Regarding B6, the binding signal was -6.65 lnKA.
Same read-out and setting: in the case of B7 it was -6.06 lnKA; in that of B8, -5.33 lnKA.
Turning to B9, the binding signal is -3 lnKA.
Same read-out and setting: for B10 the value was -6.84 lnKA; for B11, -4.51 lnKA; for B12, -2.54 lnKA.
In the case of B13, the binding signal is -6.98 lnKA.

In the next assay the target is dAsCas12a S542R (Acidaminococcus sp., UniProt U2UMQ6 1-1307, S542R;D908A;E993A;D1235A). The assay is described as above. The conditions noted are these: protein: recombinant.
Consider B1, for which the binding signal is -4.07 lnKA.
Same read-out and setting: in the case of B2 it was -4.75 lnKA.
The same measure, in the same setting: for B3 the value was -6.54 lnKA; for B4, -7.21 lnKA.
With B5, the binding signal was -5.07 lnKA.
The same measure, in the same setting: in the case of B6 it was -7.42 lnKA; in that of B7, -1.93 lnKA; in that of B8, -5.32 lnKA.
The same measure, in the same setting: for B9 the value was -4.46 lnKA; for B10, -7.35 lnKA; for B11, -4.83 lnKA.
Same read-out and setting: for B12 the value was -4.59 lnKA; for B13, -7.04 lnKA.

A further assay has as its target dAsCas12a K548R (Acidaminococcus sp., UniProt U2UMQ6 1-1307, K548R;D908A;E993A;D1235A). The assay is described as above. The conditions noted are these: protein: recombinant.
With B1, the binding signal is -5.75 lnKA.
On the same count and under the same terms, for B2 the value was -5.73 lnKA; for B3, -6.91 lnKA.
On the same count and under the same terms, in the case of B4 it was -6.57 lnKA; in that of B5, -6.66 lnKA; in that of B6, -7.66 lnKA.
As to B8, the binding signal was -6.8 lnKA.
Same read-out and setting: in the case of B9 it was -6 lnKA; in that of B10, -8.41 lnKA.
For B11, the binding signal is -5.84 lnKA.
Same read-out and setting: for B12 the value was -8.57 lnKA.
As to B13, the binding signal is -8.38 lnKA.

In the next assay the target is d-enCas12a (Acidaminococcus sp., UniProt U2UMQ6 1-1307, E174R;S542R;K548R;D908A;E993A;D1235A). The assay is described as above. The conditions noted are these: protein: recombinant.
Consider B1, for which the binding signal was -0.581 lnKA.
Still for that read-out and setting: for B2 the value was -0.728 lnKA.
On the same count and under the same terms, for B3 the value was -0.769 lnKA; for B4, -0.993 lnKA.
Turning to B5, the binding signal is -1.7 lnKA.
For the molecule B6, the binding signal is -1.93 lnKA.
Still for that read-out and setting: for B7 the value was -0.958 lnKA; for B8, -1.41 lnKA.
The same measure, in the same setting: for B9 the value was -0.547 lnKA; for B10, -2.97 lnKA.
Still for that read-out and setting: for B11 the value was -0.632 lnKA; for B12, -3.31 lnKA; for B13, -2.65 lnKA.

The next assay has as its target d-enCas12a-Ultra (Acidaminococcus sp., UniProt U2UMQ6 1-1307, E174R;S542R;K548R;M537R;F870L;D908A;E993A;D1235A). The description is as above. The note with it: protein: recombinant.
Regarding B1, the binding signal was -0.177 lnKA.
On the same count and under the same terms, in the case of B2 it was -0.217 lnKA; in that of B3, -0.324 lnKA.
Still for that read-out and setting: in the case of B4 it was -0.399 lnKA; in that of B5, -0.41 lnKA; in that of B6, -0.687 lnKA.
B7: the binding signal is -0.245 lnKA.
The same measure, in the same setting: in the case of B8 it was -0.361 lnKA.
For the molecule B9, the binding signal was -0.184 lnKA.
Turning to B10, the binding signal was -0.647 lnKA.
Still for that read-out and setting: in the case of B11 it was -0.198 lnKA.
Same read-out and setting: for B12 the value was -0.837 lnKA; for B13, -0.552 lnKA.
